Results reported in PubChem BioAssay (EPA / NIEHS).
Records with an inconclusive call do not appear. Activity calls are given as the source filed them. How the source made its calls: active means hit-call score of the fitted dose curve at least 0.9, where 1 is the maximum; inconclusive means response in the unintended direction; inactive means score below 0.9.

What follows are molecules tested against Nuclear receptor subfamily 1 group I member 2 (Homo sapiens) (UniProt O75469) (assay: ATG_PXR_TRANS: Attagene TRANS-FACTORIAL HepG2 Assay for human Pregnane X Receptor (PXR) (AID 2283008)).
Nuclear receptor subfamily 1 group I member 2 (Homo sapiens), sequence (O75469 whole entry, looked up): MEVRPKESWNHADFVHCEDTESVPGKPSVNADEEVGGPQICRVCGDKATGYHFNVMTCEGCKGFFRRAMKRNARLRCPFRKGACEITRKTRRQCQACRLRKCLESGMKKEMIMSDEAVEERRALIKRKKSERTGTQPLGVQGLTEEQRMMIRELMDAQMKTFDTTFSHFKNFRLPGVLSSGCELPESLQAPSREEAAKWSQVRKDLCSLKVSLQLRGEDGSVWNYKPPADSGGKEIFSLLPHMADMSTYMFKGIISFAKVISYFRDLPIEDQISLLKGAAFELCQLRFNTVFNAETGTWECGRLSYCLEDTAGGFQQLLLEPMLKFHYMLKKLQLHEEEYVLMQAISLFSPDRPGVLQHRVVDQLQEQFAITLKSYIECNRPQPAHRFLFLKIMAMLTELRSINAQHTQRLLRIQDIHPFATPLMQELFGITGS
Description: ATG_TRANS is a cell-based, multiplexed-readout assay that uses HepG2, a human liver cell line, with measurements taken at 24 hours after chemical dosing in a 24-well plate.ATG_PXR_TRANS is one of 30 assay component(s) measured or calculated from the ATG_TRANS assay. It is designed to make measurements of mRNA induction, a form of inducible reporter, as detected with fluorescence intensity signals by Reverse transcription polymerase chain reaction (RT-PCR) and Capillary electrophoresis technology.Data from the assay component ATG_PXR_TRANS was analyzed into 1 assay endpoint. This assay endpoint, ATG_PXR_TRANS, was analyzed in the positive analysis fitting direction relative to DMSO as the negative control and baseline of activity. Using a type of inducible reporter, measures of mRNA for gain-of-signal activity can be used to understand the reporter gene at the transcription factor-level as they relate to the gene NR1I2. Furthermore, this assay endpoint can be referred to as a primary readout, because this assay has produced multiple assay endpoints where this one serves a reporter gene function. To generalize the intended target to other relatable targets, this assay endpoint is annotated to the nuclear receptor intended target family, where the subfamily is non-steroidal.
Human liver HepG2 cells are transiently transfected with multiple reporter transcription units (MRTUs) in 6-well plates using FuGene 6 reagent (Roche; 3 ml FuGene/1 mg DNA). The MRTU constructs are regulated by a cis-regulating element (promoter). […] A major difference between the CIS and TRANS system is that in CIS activities of endogenous TFs are measured, whereas the TRANS assay evaluates changes in activities of exogenous, chimeric NR-Gal4 proteins. […] At the end of 24 hour incubation, total RNA was isolated using TriZol reagent (Invitrogen). The isolated RNA is then reverse-transcribed using oligo(dT) primer and Mo-MLV reverse transcriptase (Invitrogen) with DNAse I (Ambion) treatment for 30 min. The one-tenth of the produced cDNA was amplified by PCR using Taq DNA polymerase (Invitrogen) and two reporter sequence-specific primers. The PCR products were fluorescently labeled by primer extension with 6-arboxyfluorescein (6-FAM) 5'-labeled reporter sequence-specific primer (2 min at 95 C, 20 s at 68 C and 10 min at 72 C) and these products were digested with 5U of HpaI (New England Biolabs) for 2h at 37 C. The fragments were purified using Qiaquick PCR columns (Qiagen), analyzed on an ABI 3130xL genetic analyzer (Applied Biosystems) with peak positions identified by using a set of X-rhodamine (ROX)-labeled MapMarker1000 molecular weight standards (BioVentures). The raw capillary electrophoresis data was processed using Attagraph software (Attagene).

SMILES	outcome	AC50
O=C/C(Cl)=C(/Cl)C(=O)O	inactive	
CCOC(=O)CC(=O)CCl	inactive	
CCCCN(CCCC)C(=S)[S-].CCCCN(CCCC)C(=S)[S-].[Ni+2]		2.73 µM (active)
COc1ccc(N)cc1	inactive	
C[C@]12CC[C@@H](O)C[C@@H]1CC[C@@H]1[C@@H]2CC[C@]2(C)C(=O)CC[C@@H]12	inactive	
Oc1ccc(Cc2ccc(O)cc2)cc1	inactive	
C[N+](C)(C)Cc1ccccc1	inactive	
Cc1ccc(OP(=O)(Oc2ccc(C)cc2C)Oc2ccc(C)cc2C)c(C)c1		0.0821 µM (active)
O=c1[nH]c(=O)n(Cl)c(=O)n1Cl	inactive	
CCOP(=O)(OCC)SCCSCC	inactive	
C=C(C)[C@@H]1CC=C(C=O)CC1		11 µM (active)
CC(C)(COCC1CO1)COCC1CO1 (stereo not given)	inactive	
O=c1nc(O)n(Cl)c(=O)n1Cl	inactive	
CC(C)=CC1C(C(=O)OCc2cccc(Oc3ccccc3)c2)C1(C)C (stereo not given)		9.55 µM (active)
O=C1C=CC(=O)c2ccccc21	inactive	
NNCCO	inactive	
C=CC(Cl)CCl (stereo not given)		27.2 µM (active)
CCCSP(=S)(OCC)Oc1ccc(SC)cc1 (stereo not given)		3.65 µM (active)
Cc1cc(C(F)(C(F)(F)F)C(F)(F)F)ccc1NC(=O)c1cccc(I)c1C(=O)NC(C)(C)CS(C)(=O)=O		1.13 µM (active)
CCOc1cc(C=O)ccc1O	inactive	

SMILES	outcome	AC50
CC(C)(C)c1cc([N+](=O)[O-])cc(C(C)(C)C)c1O		6.49 µM (active)
CN(N=O)c1ccc([N+](=O)[O-])cc1		19.8 µM (active)
CC(C)CP(=S)(S)CC(C)C		59.1 µM (active)
Cc1cccc(N=Nc2ccc(N(C)C)cc2)c1	inactive	
OC(c1ccc(Cl)cc1)(c1ccc(Cl)cc1)c1cccnc1	inactive	
Cc1ccccc1OP(=O)(Oc1ccccc1)Oc1ccccc1		0.736 µM (active)
C[C@H]1C(=O)O[C@@H]2CCN3CC=C(COC(=O)[C@](C)(O)[C@]1(C)O)[C@H]23	inactive	
COC(=O)Nc1cccc(OC(=O)Nc2cccc(C)c2)c1	inactive	
C[CH2][Hg][S]c1ccccc1C(=O)O	inactive	
Cc1ccc2nc3sc(=O)sc3nc2c1		6.31 µM (active)
CCN(CC)C(=O)C(Cl)=C(C)OP(=O)(OC)OC	inactive	
O=NN1CCCCCCC1	inactive	
CCC[N+](CCC)(CCC)CCC	inactive	
N#Cc1ccc(Cl)cc1	inactive	
CC(=O)CN(CC(C)=O)N=O	inactive	
Nc1c(Oc2ccccc2)cc(O)c2c1C(=O)c1ccccc1C2=O		3.13 µM (active)
Nc1cccnc1	inactive	
O=[N+]([O-])c1c2ccccc2cc2ccccc12		4.7 µM (active)
CCCCN(CCCCO)N=O	inactive	
CCOCn1c(-c2ccc(Cl)cc2)c(C#N)c(Br)c1C(F)(F)F		0.561 µM (active)
